Compound activity deposited in PubChem BioAssay by The Scripps Research Institute Molecular Screening Center.
GPR151 ag: activators of human GPR151; 1% of 650,000 active; Q8TDV0; PathHunter beta-arrestin GPR151 cells, luminescence; activation, % at 11.2 µM; in the data active means activation above about 4.9%
Target sequence (Q8TDV0 whole entry, looked up): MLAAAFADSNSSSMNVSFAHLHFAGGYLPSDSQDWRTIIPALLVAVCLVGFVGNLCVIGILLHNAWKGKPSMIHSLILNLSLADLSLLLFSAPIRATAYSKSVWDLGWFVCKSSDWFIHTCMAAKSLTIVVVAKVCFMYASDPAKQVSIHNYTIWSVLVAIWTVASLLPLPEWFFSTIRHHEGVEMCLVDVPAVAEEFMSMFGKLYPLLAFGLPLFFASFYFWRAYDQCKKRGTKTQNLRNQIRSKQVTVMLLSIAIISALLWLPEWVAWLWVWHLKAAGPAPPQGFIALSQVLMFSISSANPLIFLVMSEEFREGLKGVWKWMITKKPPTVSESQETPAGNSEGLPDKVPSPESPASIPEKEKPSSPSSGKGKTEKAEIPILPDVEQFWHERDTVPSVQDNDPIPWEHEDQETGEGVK
FBW7 act: human FBW7 E3 ligase activation, primary screen. normalized activity (activation), % at 26.1 µM. AID 1259310. AlphaScreen FBW7–phospho-cyclin E peptide binding, activator screen. 0.13% of 650,000 active; in the data active means normalized activity above about 1.9%;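 further: purified mutant Fbw7 with reduced substrate affinity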
TEAD-YAP block: TEAD-YAP interaction inhibition | HEK-TIYL cells, TEAD-Gal4/YAP UAS-luciferase luminescence | inhibition, % at 9.12 µM | 1.4% of 640,000 active | AID 1259422; in the data active means inhibition above about 32%
MITF inh: blocks human microphthalmia-associated transcription factor; AID 1259374; O75030; inhibition, % at 2.6 µM; 0.91% of 650,000 active; AlphaScreen MITF homodimerization, bead proximity signal; in the data active means inhibition above about 50%
MITF inh conf: human MITF inhibition, confirmation; 16% of 4,700 active; shares compounds with MITF inh; AlphaScreen MITF homodimerization, biotin/His-MITF beads; AID 1259372; inhibition, % at 2.6 µM;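 active means inhibition above a cutoff derived from the DMSO control wells, cut at about 28% in these data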;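 further: inhibitors lower the bead chemiluminescence by keeping MITF from dimerizing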
AlphaScreen DR: AlphaScreen optical interference, dose response counter-screen | AlphaScreen optical interference counterscreen, cell-free | IC50, µM | shares compounds with MITF inh | 6% of 480 active; call rule not given here
AS interf ctr: optically interferes with AlphaScreen signal; LysRS AlphaScreen counterscreen, signal interference, triplicate; AID 1259376; inhibition, % at 2.6 µM; shares compounds with MITF inh; 7.6% of 4,700 active;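 active means inhibition above a cutoff derived from the DMSO control wells, cut at about 30% in these data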
Hits are given with their value; i = inactive; nt = no result given. This is a sample that favours compounds with a hit; in the whole collection about 3.5% have one here.

SMILES	GPR151 ag	FBW7 act	TEAD-YAP block	MITF inh	MITF inh conf	AS interf ctr	others
O=C(NCCCn1ccnc1)C1CC12CCN(Cc1ccccc1)CC2 (configuration not stated)	i	i	i	i	nt	nt
Cc1ccc2nc(-c3cccc(NC(=O)c4oc(=O)c5ccccc5c4-c4ccccc4)c3)oc2c1	i	i	i	i	nt	nt
COCCCNC(=O)CCCn1ncn2c(cc3occc32)c1=O	i	i	i	i	nt	nt
CC(C)c1ccc(/C=C/C(=O)Nc2nn[nH]n2)cc1	i	i	i	52	i	i
O=C(CC(SCc1ccco1)c1cccc([N+](=O)[O-])c1)c1cccnc1 (configuration not stated)	i	i	i	i	nt	nt
COc1cccc(C2CC(=O)N3CN(c4ccccc4)CSC3=C2C#N)c1 (configuration not stated)	i	i	i	i	nt	nt
C=CCN1C(=O)/C(=C\c2cc(Cl)c(O)c(Cl)c2)C(=O)NC1=S	i	i	i	i	nt	nt
O=[N+]([O-])c1ccccc1CN1CCN(Cc2c[nH]c3ccccc23)CC1	i	i	i	62	i	i
COc1cc(OC)c(OC)cc1CN1CCN(C2CCCC2)CC1	i	i	i	i	nt	nt
COc1ccc(CN2CCN(Cc3ccc(OC)c(OC)c3)CC2)cc1	i	i	i	74	i	i
COc1cc(CN2CCN(Cc3cc(OC)c(OC)c(OC)c3)CC2)c([N+](=O)[O-])cc1OC	i	i	i	58.0	i	i
Cc1cc(Br)ccc1OCCOCCn1ccnc1	i	i	i	63.3	i	i
COc1ccc(C(=O)Nc2ccc(NC(=O)c3ccccn3)cn2)cc1	i	i	i	i	nt	nt
CCOC(=O)c1c(C)n(C)c2ccc(OCC(O)CN(CC)CC)cc12 (configuration not stated)	i	i	i	i	nt	nt
CCOc1ccc(CN2CCN(C3CCC(C)CC3)CC2)cc1 (configuration not stated)	i	i	i	71	i	i
COC(=O)c1ccc(/C=N\NC(=O)c2ccco2)cc1	i	i	i	i	nt	nt
COc1ccccc1OCC(=O)OCC(=O)c1ccc(Cl)s1	i	i	i	i	nt	nt
COc1ccc(-c2nn(-c3ccccc3)cc2/C=C2\N=C(c3ccccc3)OC2=O)cc1OC	i	i	i	i	nt	nt
CCOc1cc(C2C(C#N)=C(N)Oc3n[nH]c(-c4ccc(OC)cc4)c32)ccc1O (configuration not stated)	i	i	i	i	nt	nt
O=C(COC(=O)c1ccc(Cl)c([N+](=O)[O-])c1)c1ccccc1	i	i	i	i	nt	nt
Cc1cccc(-c2cnc(C)nc2C2CCCN(C(=O)C3CCOCC3)C2)c1 (configuration not stated)	i	i	i	i	nt	nt
COc1ccccc1/C=N/NC(=O)c1cc(-c2ccc(C)cc2)n[nH]1	i	i	i	i	nt	nt
Cc1noc(C2CN(C(=O)c3ccc(-n4cccc4)cc3)C2)n1	i	i	i	55.4	52.5	i	AlphaScreen DR=i
CCOc1ccc(CN2CCCC(C(=O)N3CCCC3)C2)cc1 (configuration not stated)	i	i	i	68	i	i
c1ccc(Oc2cccc(CN3CCN(Cc4ccncc4)CC3)c2)cc1	i	i	i	69	i	i
SMILES	GPR151 ag	FBW7 act	TEAD-YAP block	MITF inh	MITF inh conf	AS interf ctr	others
CN(C)c1cccc(Nc2ccc(-c3ccccc3C=O)cn2)c1	i	i	i	63	56	61
Cc1cc(C)n2nc(C(=O)N/N=C/c3cc(Cl)cc([N+](=O)[O-])c3O)nc2n1	i	i	i	i	nt	nt
Cn1nc(C(C)(C)C)cc1C(=O)N1CCC(c2c(S(C)(=O)=O)cnc3ncnn23)CC1	i	i	i	i	nt	nt
COCCNC(=O)N1CCN(Cc2nc3ccccc3n2C)CC1	i	i	i	78	i	i
CCC(C)(C)NC(=O)c1cccc(C)c1[N+](=O)[O-]	i	i	i	i	nt	nt
O=C(Nc1ccc(F)cc1)c1cccc(S(=O)(=O)Nc2cccc(F)c2)c1	i	i	i	i	nt	nt
Cc1ccc(F)cc1NC(=O)c1sc2ncn(CC(=O)N3CCCCC3)c(=O)c2c1C	i	i	i	i	nt	nt
COc1cccc(N2C(=O)/C(=C\c3ccc(OC)cc3OC)C(=O)NC2=S)c1	i	i	i	i	nt	nt
Cc1ccc2c(c1)cc1c(=O)n(CC(=O)NCCCN3CCCCC3)nc(C)n12	i	i	i	63	i	i
N=C1C(c2nc3ccccc3s2)=C(O)CN1/N=C/C=O	i	i	i	i	nt	nt
O=C(c1cccc(F)c1)N1CCN(Cc2ccccc2Br)CC1	i	i	i	57	i	i
COC(=O)CN1C(=O)c2c([N+](=O)[O-])cc([N+](=O)[O-])cc2S1=O (configuration not stated)	i	i	i	i	nt	nt
CC(C)N(CCNc1ccnc(NCCN2CCOCC2)n1)C(C)C	i	i	i	i	nt	nt
COc1cccc(/C=N/Nc2nnc(C)n2N)c1O	i	i	i	i	nt	nt
CCOc1cc(CN2CCN(Cc3cccnc3)CC2)ccc1OC	i	i	i	73.8	i	i
CNc1oc(-c2ccco2)nc1S(=O)(=O)c1ccc(Br)cc1	i	i	i	74.1	i	i
COc1cccc(CN2CCN(C3CCCCC3OC)CC2)c1OC (configuration not stated)	i	i	i	74	i	i
c1ccc(-c2ccc(OCCN3CCNCC3)cc2)cc1	i	i	i	56	i	i
O=C(c1sccc1-n1cccc1)N1CCCC1	i	i	i	i	nt	nt
CC(=O)CCc1ccc(OCC(O)CNC2CCCc3ccccc32)cc1 (configuration not stated)	i	i	i	70	i	i
Cc1ccc(S(=O)(=O)N2CCN(Cc3cccnc3)CC2)cc1	i	i	i	83.1	i	i
Cc1cc(C)c(C)c(OCCN2CC(C)OC(C)C2)c1 (configuration not stated)	i	i	i	71	i	i
O=C(c1ccccc1)N1CCC(N2CCN(Cc3ccccc3)CC2)CC1	i	i	i	83	i	i
CC(=O)Nc1cccc(-c2nccnc2NS(=O)(=O)c2ccc3ccccc3c2)c1	i	i	i	i	nt	nt
OCCN1CCN(Cc2ccc(-c3ccccc3)cc2)CC1	i	i	i	61	i	i
SMILES	GPR151 ag	FBW7 act	TEAD-YAP block	MITF inh	MITF inh conf	AS interf ctr	others
Cc1ccc([N+](=O)[O-])cc1S(=O)(=O)Nc1ccc(Nc2ncccc2[N+](=O)[O-])cc1	i	i	i	97	97	i	AlphaScreen DR=i
COc1cc(Nc2nc(NCCN(C(C)C)C(C)C)c3ncn(-c4ccsc4)c3n2)cc(OC)c1OC	i	i	i	i	nt	nt
CC(C)(C)NC(=O)c1cccc(NC(=O)c2cccc(O)c2)c1	i	i	34	i	nt	nt
COCCCNCCCOc1c(Cl)cc(C)cc1Br	i	i	51	i	nt	nt
Cc1ccc(C)c(OCC(=O)O/N=C(\N)c2ccc(Br)cc2)c1	i	i	i	i	nt	nt
Clc1cc(Br)ccc1OCCOCCN1CCNCC1	i	i	i	54	i	i
